# Measurements: PubChem BioAssay (NCATS)
# Results filed as inconclusive are left out. Active and inactive are the calls of the source. The call rests on the fitted dose curve; in most records, active means well fitted curve in the direction sought with a large enough effect; inconclusive means small, poorly fitted or top-dose-only effect, or another doubt; inactive means no such curve, though single readings can be large; an effect the other way counts as inactive or inconclusive. Residues, ends and D or L forms follow the SMILES beside them.
# What was measured:
# [1] = BET inhibitor-based combinations targeting novel dependencies in MECOM-rearranged (r) AML: OCI-AML3 cell line (AID 2202232); settings: Potency: OCI-AML3 viability; further: nearly all actives have a fitted effect of over 35% in size
# Procedure, shortened: (§1)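 500 cells/well; 11-pt dose curve; 48 h, standard incubator; CellTiter-Glo luminescence after 15 min RT; DMSO/empty-well normalization; AUC plus Z-AUC (mean-centered within each line).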
# [2] = BET inhibitor-based combinations targeting novel dependencies in MECOM-rearranged (r) AML: HNT-34 cell line (AID 2202234); further: nearly all actives have a fitted effect of over 35% in size
# Procedure, shortened: (§2)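 Cells were plated at 500 per well and exposed to each drug across an 11-point dose range for 48 hr at standard incubator conditions. Viability was read by CellTiter-Glo luminescence, and activity was expressed as AUC and per-cell-line Z-transformed AUC.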
# [3] = BET inhibitor-based combinations targeting novel dependencies in MECOM-rearranged (r) AML: AML-191 cell line (AID 2202236; further: nearly all actives have a fitted effect of over 35% in size)
# Procedure, shortened: as §1
# [4] = BET inhibitor-based combinations targeting novel dependencies in MECOM-rearranged (r) AML: UCSD-AML1 cell line (AID 2202235); further: nearly all actives have a fitted effect of over 40% in size
# Procedure, shortened: as §2
# [5] = BET inhibitor-based combinations targeting novel dependencies in MECOM-rearranged (r) AML: AML-194 cell line (AID 2202237; further: nearly all actives have a fitted effect of over 40% in size)
# Procedure, shortened: as §1
# [6] = BET inhibitor-based combinations targeting novel dependencies in MECOM-rearranged (r) AML: MV-4-11 cell line (AID 2202233); further: nearly all actives have a fitted effect of over 45% in size
# Procedure, shortened: as §2
# Potency means the concentration at half of the fitted maximal effect.
Structure (SMILES),Potency [1],Potency [2],Potency [3],Potency [4],Potency [5],Potency [6],outcome [2]
Cc1onc(-c2ccccc2)c1-c1ccc(S(N)(=O)=O)cc1,inactive,inactive,–,–,–,–,–
Cc1ccc(NC(=O)c2cccc(C(C)(C)C#N)c2)cc1Nc1ccc2ncn(C)c(=O)c2c1,0.0742 µM (active),0.662 µM (active),–,–,–,–,–
COc1cc(N2CCN(C)CC2)ccc1Nc1ncc2c(n1)N(C)c1ccccc1C(=O)N2,18.6 µM (active),26.3 µM (active),26.3 µM (active),–,–,–,–
O=C(NC1CC1)c1cccc(-c2ccc3c(NC(=O)C4CC4)n[nH]c3c2)c1,10.5 µM (active),3.32 µM (active),2.95 µM (active),4.68 µM (active),4.68 µM (active),–,–
CCCCOc1ccc(CC(=O)NO)cc1,13.2 µM (active),20.9 µM (active),–,–,23.5 µM (active),–,–
Nc1nccc(-c2c(-c3ccc(F)cc3)ncn2C2CCN(Cc3ccon3)CC2)n1,–,8.33 µM (active),–,–,–,10.5 µM (active),–
C[C@H](NC(=O)C(=O)Nc1ccccc1C(C)(C)C)C(=O)N[C@@H](CC(=O)O)C(=O)COc1c(F)c(F)cc(F)c1F,10.5 µM (active),–,20.9 µM (active),–,–,–,–
C/C(=C\C(=O)Nc1ccccc1C(=O)O)c1ccc2ccccc2c1,inactive,–,–,inactive,inactive,–,–
CO[C@H]1/C=C/O[C@@]2(C)Oc3c(C)c(O)c4c(O)c(c5c(c4c3C2=O)=NC2(CCN(CC(C)C)CC2)N=5)NC(=O)/C(C)=C/C=C/[C@H](C)[C@H](O)[C@@H](C)[C@@H](O)[C@@H](C)[C@H](OC(C)=O)[C@@H]1C,16.6 µM (active),–,18.6 µM (active),inactive,–,–,–
CC[C@H](NC(=O)[C@H](C)NC)C(=O)N1C[C@@H](O)C[C@H]1Cc1c(-c2[nH]c3cc(F)ccc3c2C[C@@H]2C[C@H](O)CN2C(=O)[C@H](CC)NC(=O)[C@H](C)NC)[nH]c2cc(F)ccc12,inactive,–,0.742 µM (active),0.332 µM (active),1.18 µM (active),–,–
O=C(O)c1ccccc1-c1ccc(/C=c2\sc3nc4cc(Br)cnc4n3c2=O)o1,inactive,–,inactive,inactive,inactive,–,–
CONC(=O)Nc1ccc(-c2sc3c(c2CN(C)C)c(=O)n(-c2ccc(OC)nn2)c(=O)n3Cc2c(F)cccc2F)cc1,–,inactive,–,inactive,inactive,inactive,–
CCN1C(=O)CNc2ncc(-c3ccc(-c4ncn[nH]4)nc3C)nc21,–,–,–,0.186 µM (active),–,1.66 µM (active),–
Cc1ccc([C@@H]2O[C@H](CO)[C@@H](O)[C@H](O)[C@H]2O)cc1Cc1ccc(-c2ccc(F)cc2)s1,–,–,20.9 µM (active),inactive,inactive,13.2 µM (active),–
CNC(=O)c1ccc(N2C(=S)N(c3ccc(C#N)c(C(F)(F)F)c3)C(=O)C2(C)C)cc1F,–,–,inactive,inactive,inactive,18.6 µM (active),–
Cc1[nH]c(/C=C2\C(=O)Nc3ccc(S(=O)(=O)Cc4c(Cl)cccc4Cl)cc32)c(C)c1C(=O)N1CCC[C@@H]1CN1CCCC1,–,18.6 µM (active),9.34 µM (active),8.33 µM (active),9.34 µM (active),5.9 µM (active),–
C[C@H]1CNC(=O)c2cnn3ccc(nc23)N[C@H](C)c2cc(F)ccc2O1,–,0.833 µM (active),–,0.833 µM (active),–,1.32 µM (active),–
Clc1cc(Cl)cc(CNc2ncncc2-c2ccc3c(c2)OCO3)c1,–,–,–,inactive,26.3 µM (active),23.5 µM (active),–
CCNC(=O)Nc1ccc(Oc2ncnc(N)c2/C=N/OC)cc1Cl,–,20.9 µM (active),16.6 µM (active),23.5 µM (active),23.5 µM (active),18.6 µM (active),–
COc1cc(OCc2cccc(-c3ccccc3)c2C)cc(OC)c1CN1CCCC[C@H]1C(=O)O,–,–,–,inactive,–,20.9 µM (active),–
O=c1oc2c(C3OCCCO3)c(O)ccc2c2c1CNCC2,–,–,18.6 µM (active),inactive,inactive,inactive,–
O=C(Nc1ccc(OC(F)(F)Cl)cc1)c1cnc(N2CC[C@@H](O)C2)c(-c2ccn[nH]2)c1,–,0.0105 µM (active),–,inactive,18.6 µM (active),20.9 µM (active),–
C[C@@H](O)[C@@H](C)Oc1nc(Nc2ccc(S(=N)(=O)C3CC3)cc2)ncc1C(F)(F)F (some centres not stated),–,16.6 µM (active),18.6 µM (active),20.9 µM (active),16.6 µM (active),14.8 µM (active),–
N[C@@H](CCC(=O)O)C(=O)N[C@@H](Cc1c[nH]c2ccccc12)C(=O)O (H-Glu-Trp-OH),–,inactive,–,–,inactive,inactive,–
O=C(Nc1cccc(Nc2ncc(Br)c(NCCc3cnc[nH]3)n2)c1)N1CCCC1,–,1.66 µM (active),5.25 µM (active),1.18 µM (active),5.9 µM (active),0.118 µM (active),–
COc1ccc2[nH]c(C(=O)N3CCC(CC(C)(C)O)CC3)cc2c1,–,inactive,–,inactive,inactive,inactive,–

Structure (SMILES),Potency [1],Potency [2],Potency [3],Potency [4],Potency [5],Potency [6],outcome [2]
Cc1ccc(-c2ncc(Cl)cc2-c2ccc(S(C)(=O)=O)cc2)cn1,–,inactive,inactive,inactive,inactive,inactive,–
Cc1cc(OCCCc2c3n(c4c(-c5c(C)nn(C)c5C)c(Cl)ccc24)[C@H](C)CN(c2cn(C)c4ccc(C(=O)O)cc24)C3=O)cc(C)c1Cl,–,2.95 µM (active),20.9 µM (active),20.9 µM (active),14.8 µM (active),0.468 µM (active),–
Cn1ncc(NC(=O)c2nc(-c3c(F)cccc3F)sc2N)c1N1CC[C@@H](N)[C@H](F)CC1,–,2.09 µM (active),–,0.0934 µM (active),–,2.63 µM (active),–
COc1c(Nc2ncc(Cl)c(N[C@H]3[C@H](C(N)=O)[C@@H]4C=C[C@@H]3C4)n2)ccc2c1CCC(N1CCOCC1)CC2 (some centres not stated),–,–,18.6 µM (active),inactive,inactive,0.525 µM (active),–
N#Cc1ccc(-c2c(-c3ncn[nH]3)sc(N3CCOCC3)c2C#N)c(F)c1,–,10.5 µM (active),–,1.32 µM (active),3.32 µM (active),5.9 µM (active),–
Cc1c(CN2CCN(C(=O)[C@H](C)O)CC2)sc2c(N3CCOCC3)nc(-c3cnc(N)nc3)nc12,–,–,–,0.0525 µM (active),–,0.525 µM (active),–
CN[C@@H]1C[C@H]2O[C@@](C)([C@@H]1OC)n1c3ccccc3c3c4c(c5c6ccccc6n2c5c31)C(=O)N[C@H]4O,–,0.428 µM (active),0.605 µM (active),0.135 µM (active),–,0.0215 µM (active),–
Cc1ccc(Nc2nnc(Cc3ccncc3)c3ccccc23)cc1Br,–,20.9 µM (active),–,inactive,–,16.6 µM (active),–
Cc1ccc(-c2ccc(C)cn2)nc1,–,–,–,inactive,–,inactive,–
COc1ccc(C2=N[C@H](c3ccc(Cl)cc3)[C@H](c3ccc(Cl)cc3)N2C(=O)N2CCNC(=O)C2)c(OC(C)C)c1,–,23.5 µM (active),26.3 µM (active),–,–,23.5 µM (active),–
N#Cc1c(N)nc(N)nc1N[C@H](c1nc2c(F)ccc(Cl)c2c(=O)n1-c1cccnc1)C1CC1,–,16.6 µM (active),–,5.9 µM (active),–,3.32 µM (active),–
Cc1ccc(-c2nc(N)nc3c2nnn3Cc2cccc(CO[C@H]3CCOC3)n2)o1,–,inactive,–,inactive,inactive,inactive,–
O=C(O)/C=C/c1ccc(Cn2ccnc2)cc1,–,inactive,inactive,inactive,inactive,inactive,–
C[C@H](NC(=O)/C(C#N)=C/c1cccc(Br)n1)c1ccccc1,–,4.17 µM (active),4.68 µM (active),3.72 µM (active),9.34 µM (active),4.17 µM (active),–
Cc1ccc(Nc2cc(N[C@@H]3CCCC[C@@H]3N)nnc2C(N)=O)nc1C,–,16.6 µM (active),18.6 µM (active),–,–,3.72 µM (active),–
O=c1cc(N2CCOCC2)oc2c(-c3ccc4c(c3)OCCO4)csc12,–,5.25 µM (active),5.25 µM (active),3.32 µM (active),2.95 µM (active),2.09 µM (active),–
CCC1CCCCN1C(=O)n1ncc(C(O)(c2ccccc2)c2ccccc2)n1 (configuration not stated),–,–,14.8 µM (active),20.9 µM (active),–,14.8 µM (active),–
Clc1ccc(C(Cn2ccnc2)OCc2ccsc2Cl)c(Cl)c1 (configuration not stated),–,18.6 µM (active),–,–,23.5 µM (active),23.5 µM (active),–
CC1=C2C[C@H]3[C@@H](CC[C@@H]4C[C@H](NS(C)(=O)=O)CC[C@@]43C)[C@@H]2CC[C@@]2(C1)O[C@@H]1C[C@H](C)CN[C@H]1[C@H]2C,–,16.6 µM (active),20.9 µM (active),–,23.5 µM (active),16.6 µM (active),–
C[C@@H]1Cc2c([nH]c3ccccc23)[C@@H](c2c(F)cc(/C=C/C(=O)O)cc2F)N1CC(C)(C)F,–,inactive,inactive,inactive,inactive,inactive,–
CN(C)c1ccc(O)c2c1C[C@H]1C[C@H]3[C@H](N(C)C)C(=O)C(C(N)=O)=C(O)[C@@]3(O)C(=O)C1=C2O,–,13.2 µM (active),–,inactive,–,inactive,–
COc1ccc(Cl)cc1-c1cc(=O)[nH]c(=S)n1CC(N)=O,–,inactive,–,inactive,–,inactive,–
CNC(=O)[C@@H](NC(=O)[C@H](CC(C)C)[C@H](O)C(=O)NO)C(C)(C)C,–,14.8 µM (active),20.9 µM (active),inactive,–,16.6 µM (active),–
[2H]c1nc(C)nc([2H])c1-c1cc(NC[C@@H](C)c2cccc3c(C(=O)NC)ccnc23)ncn1,–,–,–,inactive,–,inactive,inactive
CCN(C(=O)c1ccccc1OC)c1cc2c(cc1N1CCNC[C@H]1C)n(C)c(=O)n2C,–,inactive,–,inactive,inactive,inactive,–
